Records with an inconclusive call do not appear. Calls of active or inactive are those of the source. Calls follow the shape of the dose curve; as a rule, active = well fitted curve in the direction sought with a large enough effect; inconclusive = small, poorly fitted or top-dose-only effect, or another doubt; inactive = no such curve, though single readings can be large; an effect the other way counts as inactive or inconclusive.
Assays:
[1] = Quantitative High-Throughput drug screen in 47 multiple myeloma cell lines against the NCATS MIPE library collection: JJN3_DSMZ cell viability assay (AID 1918966; also: nearly all actives have a fitted effect of over 50% in size)
Procedure, shortened: (§1)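 CellTiter-Glo ATP luminescence gave viability after 48 h compound treatment at 37C of 500 multiple myeloma cells per well. Normalisation used DMSO-only wells as 100% and media-only wells as 0% viability; primary qHTS of approved and investigational drugs.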

[2] = Quantitative High-Throughput drug screen in 47 multiple myeloma cell lines against the NCATS MIPE library collection: H1112_PLB cell viability assay (AID 1918967; also: nearly all actives have a fitted effect of over 30% in size)
Procedure, shortened: as §1

[3] = Quantitative High-Throughput drug screen in 47 multiple myeloma cell lines against the NCATS MIPE library collection: Karpas25_ECACC cell viability assay (AID 1918968; also: nearly all actives have a fitted effect of over 35% in size)
Procedure, shortened: as §1

[4] = Quantitative High-Throughput drug screen in 47 multiple myeloma cell lines against the NCATS MIPE library collection: KMS12BM_JCRB cell viability assay (AID 1918971); also: nearly all actives have a fitted effect of over 35% in size
Procedure, shortened: (§2)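 Inhibition of cell viability is measured here. Each line was plated at 500 cells per well, treated with MIPE 4.0 drugs, kept 48 hours at 37C, then assayed for ATP content by CellTiter-Glo luminescence.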

[5] = Quantitative High-Throughput drug screen in 47 multiple myeloma cell lines against the NCATS MIPE library collection: KMS21BM_JCRB cell viability assay (AID 1918974); conditions: ATP luminescence, 48 h; viability: at 45.8 µM (top of the series) unless noted
Procedure, shortened: as §1

[6] = Quantitative High-Throughput drug screen in 47 multiple myeloma cell lines against the NCATS MIPE library collection: KMS26_JCRB cell viability assay (AID 1918975); also: nearly all actives have a fitted effect of over 45% in size
Procedure, shortened: as §2

[7] = Quantitative High-Throughput drug screen in 47 multiple myeloma cell lines against the NCATS MIPE library collection: MOLP8_DSMZ cell viability assay (AID 1918977); also: nearly all actives have a fitted effect of over 45% in size
Procedure, shortened: (§3)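 500 cells/well per myeloma line exposed to pinned MIPE 4.0 compounds for 48 h at 37 °C, 5% CO2. Viability read as ATP by CellTiter-Glo luminescence, normalised to DMSO-only (100%) and media-only (0%) wells.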

[8] = Quantitative High-Throughput drug screen in 47 multiple myeloma cell lines against the NCATS MIPE library collection: NCIH929_DSMZ cell viability assay (AID 1918978); also: nearly all actives have a fitted effect of over 35% in size
Procedure, shortened: as §3

[9] = Quantitative High-Throughput drug screen in 47 multiple myeloma cell lines against the NCATS MIPE library collection: OCIMY1_PLB cell viability assay (AID 1918979); also: nearly all actives have a fitted effect of over 35% in size
Procedure, shortened: as §3

[10] = Quantitative High-Throughput drug screen in 47 multiple myeloma cell lines against the NCATS MIPE library collection: MM1S_ATCC cell viability assay (AID 1918980); also: nearly all actives have a fitted effect of over 45% in size
Procedure, shortened: as §3

[11] = Quantitative High-Throughput drug screen in 47 multiple myeloma cell lines against the NCATS MIPE library collection: KMS27_JCRB cell viability assay (AID 1918970); also: nearly all actives have a fitted effect of over 30% in size
Procedure, shortened: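 Luminescent ATP read-out (CellTiter-Glo, 5 min at room temperature) after 48 h compound exposure of 500 KMS27_JCRB cells per well; DMSO wells define full viability and media-only wells zero.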

[12] = Quantitative High-Throughput drug screen in 47 multiple myeloma cell lines against the NCATS MIPE library collection: LP1_DSMZ cell viability assay (AID 1918982); also: nearly all actives have a fitted effect of over 35% in size
Procedure, shortened: as §3

[13] = Quantitative High-Throughput drug screen in 47 multiple myeloma cell lines against the NCATS MIPE library collection: KMS12PE_JCRB cell viability assay (AID 1918972); also: nearly all actives have a fitted effect of over 30% in size
Procedure, shortened: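 Myeloma cell lines, 500 cells per well, exposed to MIPE 4.0 library compounds for 48 h at 37C, 5% CO2. Viability from ATP by CellTiter-Glo luminescence; normalised to DMSO (100%) and media-only (0%) wells.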

[14] = Quantitative High-Throughput drug screen in 47 multiple myeloma cell lines against the NCATS MIPE library collection: MMM1_PLB cell viability assay (AID 1918976); also: nearly all actives have a fitted effect of over 35% in size
Procedure, shortened: as §3

[15] = Quantitative High-Throughput drug screen in 47 multiple myeloma cell lines against the NCATS MIPE library collection: MM1R_ATCC cell viability assay (AID 1918981); also: nearly all actives have a fitted effect of over 35% in size
Procedure, shortened: as §3

[16] = Quantitative High-Throughput drug screen in 47 multiple myeloma cell lines against the NCATS MIPE library collection: KMS28PE_JCRB cell viability assay (AID 1918983); also: nearly all actives have a fitted effect of over 35% in size
Procedure, shortened: as §3

[17] = Quantitative High-Throughput drug screen in 47 multiple myeloma cell lines against the NCATS MIPE library collection: L363_DSMZ cell viability assay (AID 1918984); also: nearly all actives have a fitted effect of over 40% in size
Procedure, shortened: as §3

[18] = Quantitative High-Throughput drug screen in 47 multiple myeloma cell lines against the NCATS MIPE library collection: KMS20_JCRB cell viability assay (AID 1918973); also: nearly all actives have a fitted effect of over 45% in size
Procedure, shortened: as §1
Potency is read from the fitted curve at half-maximal effect.

CC[C@H](Nc1ncnc2nc[nH]c12)c1nc2cccc(F)c2c(=O)n1-c1ccccc1
active: Potency [1] 10.5 µM | Potency [2] 2.64 µM | Potency [3] 11.8 µM | Potency [4] 18.7 µM | Potency [6] 13.2 µM | Potency [7] 23.5 µM | Potency [8] 8.33 µM | Potency [9] 16.6 µM | Potency [10] 0.118 µM
inactive: Potency [5]

CC(C)OC(=O)C1=CN(C(=O)c2ccc(F)c(F)c2)CC(C)(C)c2c1[nH]c1ccccc21
inactive: Potency [2] | Potency [3] | Potency [11] | Potency [6] | Potency [7] | Potency [8] | Potency [12]

COc1cccc2cc(-c3nc(C4CCC(C(=O)O)CC4)n4ncnc(N)c34)[nH]c12 (stereo not drawn)
active: Potency [2] 5.9 µM | Potency [3] 0.662 µM | Potency [13] 0.166 µM | Potency [5] 0.469 µM | Potency [6] 0.662 µM | Potency [14] 0.662 µM | Potency [7] 0.418 µM | Potency [8] 0.187 µM | Potency [10] 0.469 µM | Potency [15] 0.469 µM | Potency [16] 0.469 µM

NNCCc1ccccc1
active: Potency [2] 0.059 µM | Potency [3] 8.33 µM | Potency [4] 14.8 µM | Potency [13] 14.8 µM | Potency [5] 13.2 µM | Potency [10] 5.9 µM | Potency [15] 6.62 µM | Potency [16] 9.35 µM
inactive: Potency [8] | Potency [9]

Clc1cccc(Cl)c1NC1=NCCN1
inactive: Potency [2] | Potency [3] | Potency [11] | Potency [13] | Potency [7] | Potency [8] | Potency [9] | Potency [12] | Potency [16] | Potency [17]
active: Potency [10] 18.7 µM

NC(=O)c1ccc(I)c([N+](=O)[O-])c1
inactive: Potency [2] | Potency [9] | Potency [12] | Potency [16]
active: Potency [3] 23.5 µM | Potency [8] 8.33 µM | Potency [10] 18.7 µM | Potency [15] 23.5 µM

O=C(O)COCCN1CCN(C(c2ccccc2)c2ccc(Cl)cc2)CC1 (stereo not drawn)
active: Potency [14] 14.8 µM | Potency [17] 0.296 µM
inactive: Potency [1] | Potency [2] | Potency [3] | Potency [13] | Potency [7] | Potency [10] | Potency [15]

CC(=O)Oc1ccccc1C(=O)O
active: Potency [2] 7.43 µM | Potency [6] 11.8 µM | Potency [8] 4.18 µM | Potency [10] 5.26 µM | Potency [15] 18.7 µM
inactive: Potency [3] | Potency [11] | Potency [13] | Potency [7] | Potency [16] | Potency [17]

Cc1c(C)c2c(c(C)c1O)CCC(C)(COc1ccc(CC3SC(=O)NC3=O)cc1)O2 (stereo not drawn)
inactive: Potency [1] | Potency [2] | Potency [4] | Potency [7] | Potency [9] | Potency [15] | Potency [12] | Potency [16] | Potency [17]

CNC(=O)c1ccc(N2C(=S)N(c3ccc(C#N)c(C(F)(F)F)c3)C(=O)C2(C)C)cc1F
active: Potency [3] 18.7 µM | Potency [10] 18.7 µM
inactive: Potency [2] | Potency [6] | Potency [7] | Potency [8] | Potency [15] | Potency [12] | Potency [16] | Potency [17]

COc1cc2nccc(Oc3ccc(NC(=O)NC4CC4)c(Cl)c3)c2cc1C(N)=O
active: Potency [1] 1.48 µM | Potency [2] 2.96 µM | Potency [11] 3.32 µM | Potency [4] 5.9 µM | Potency [13] 0.833 µM | Potency [18] 13.2 µM | Potency [6] 23.5 µM | Potency [7] 13.2 µM | Potency [8] 16.6 µM | Potency [10] 0.264 µM | Potency [15] 1.18 µM | Potency [12] 20.9 µM | Potency [16] 13.2 µM
inactive: Potency [17]

CNC[C@H](O)c1cccc(O)c1
active: Potency [3] 4.69 µM
inactive: Potency [2] | Potency [11] | Potency [13] | Potency [6] | Potency [8] | Potency [10] | Potency [12] | Potency [16]

C[C@@H]1CN(Cc2ccc(F)cc2)[C@@H](C)CN1C(=O)c1cc2c(C(=O)C(=O)N(C)C)cn(C)c2cc1Cl
inactive: Potency [9]
active: Potency [2] 13.2 µM | Potency [3] 9.35 µM | Potency [11] 14.8 µM | Potency [13] 20.9 µM | Potency [6] 18.7 µM | Potency [14] 23.5 µM | Potency [10] 10.5 µM

C[C@]12CC[C@H](O)CC1=CC[C@@H]1[C@H]2CC[C@]2(C)C(c3cccnc3)=CC[C@H]12
inactive: Potency [2] | Potency [11] | Potency [4] | Potency [13] | Potency [18] | Potency [6] | Potency [9] | Potency [15] | Potency [12] | Potency [16] | Potency [17]

CCOc1ccn(-c2ccc(F)cc2)c(=O)c1C(=O)Nc1ccc(Oc2ccnc(N)c2Cl)c(F)c1
inactive: Potency [6]
active: Potency [2] 13.2 µM | Potency [3] 2.35 µM | Potency [10] 16.6 µM

C[C@H](NC(=O)Cc1cc(F)cc(F)c1)C(=O)N[C@@H]1C(=O)N(C)c2ccccc2-c2ccccc21
active: Potency [2] 5.9 µM | Potency [3] 5.26 µM | viability [5] 138% | Potency [8] 4.69 µM | Potency [10] 9.35 µM
inactive: Potency [12] | Potency [16]

Cc1cc2c(C(C)C)c(O)c(O)c(C=O)c2c(O)c1-c1c(C)cc2c(C(C)C)c(O)c(O)c(C=O)c2c1O
active: Potency [1] 18.7 µM | Potency [2] 18.7 µM | Potency [3] 5.9 µM | Potency [11] 6.62 µM | Potency [4] 14.8 µM | Potency [13] 7.43 µM | Potency [6] 14.8 µM | Potency [8] 9.35 µM | Potency [9] 14.8 µM | Potency [10] 16.6 µM | Potency [15] 13.2 µM | Potency [12] 16.6 µM | Potency [16] 18.7 µM

CC(C)NCC(O)COc1ccc(COCCOC(C)C)cc1 (stereo not drawn)
inactive: Potency [2] | Potency [3] | Potency [13] | Potency [6] | Potency [8] | Potency [10] | Potency [12]

NC(=O)C1CCCc2c1[nH]c1ccc(Cl)cc21 (stereo not drawn)
active: Potency [4] 1.66 µM | Potency [13] 14.8 µM | Potency [15] 14.8 µM
inactive: Potency [2] | Potency [3] | Potency [8] | Potency [9] | Potency [12] | Potency [16]

CC1(C)CNc2cc(NC(=O)c3cccnc3NCc3ccncc3)ccc21
active: Potency [3] 2.09 µM | Potency [13] 4.18 µM | Potency [15] 20.9 µM
inactive: Potency [11] | Potency [9]

CN(C(=O)c1ccc(F)cc1C(F)(F)F)C1CCN(c2nnc(-c3ccnn3C)c3ccccc23)CC1
inactive: Potency [4]
active: Potency [18] 10.5 µM

O=C1[C@H](Cc2ccc(O)cc2)N2C(=O)CCN(C(=O)NCc3ccccc3)[C@H]2CN1Cc1cccc2ccccc12
active: Potency [3] 14.8 µM | Potency [6] 7.43 µM | Potency [8] 3.72 µM | Potency [10] 3.72 µM | Potency [15] 3.32 µM | Potency [16] 9.35 µM
inactive: Potency [13] | Potency [17]

N#Cc1ccc(C(c2ccc(C#N)cc2)n2cncn2)cc1
inactive: Potency [13] | Potency [8]
active: Potency [14] 11.8 µM | Potency [16] 6.62 µM

COc1ccccc1-c1cccc(-c2c(O)c3cc(C#N)c(Cl)cc3[nH]c2=O)c1
inactive: Potency [2] | Potency [6] | Potency [7] | Potency [10] | Potency [15] | Potency [16]
active: Potency [11] 42.9 µM | Potency [13] 48.1 µM | viability [5] 162% [at 92.2 µM]

NC(=O)c1ccc(-c2nc(-c3ccc4c(c3)OCCO4)c(-c3ccccn3)[nH]2)cc1
inactive: Potency [2] | Potency [4] | Potency [7] | Potency [8] | Potency [9] | Potency [15]
active: Potency [17] 20.9 µM

— PubChem BioAssay (NCATS)
